# Assay results: PubChem BioAssay (NCI)
# This is part of a sample that, as a whole, favours compounds with a hit. Of some 83,000 tested, about 20% had one in any assay.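 Compound tested at a single concentration for 48 hours in 96-well plates; a percent growth value below 10 was scored as active.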 Unmarked numbers belong to inactive results. Active and inactive are the calls of the source.
# Legend:
# Experiment in all cases: NCI-60 one-dose screen, 48 h (100 = growth as untreated, 0 = no growth, -100 = all killed)
# [1] = tested on: HCT-15 colon; details: 10 µM unless noted
# [2] = tested on: HT29 colon; details: 10 µM unless noted
# [3] = tested on: SNB-75 CNS; details: 10 µM unless noted
# [4] = tested on: SNB-19 CNS; details: 10 µM unless noted
# [5] = tested on: U251 CNS; details: 10 µM unless noted
# [6] = tested on: PC-3 prostate; details: 10 µM unless noted
# [7] = tested on: SK-MEL-5 melanoma; details: 10 µM unless noted
# [8] = tested on: UACC-62 melanoma; details: 10 µM unless noted
# [9] = tested on: SK-MEL-28 melanoma; details: 10 µM unless noted
# [10] = tested on: SK-MEL-2 melanoma; details: 10 µM unless noted
# [11] = tested on: EKVX NSCLC; details: 10 µM unless noted
# [12] = tested on: SN12C renal; details: 10 µM unless noted
# [13] = tested on: UO-31 renal; details: 10 µM unless noted
# [14] = tested on: TK-10 renal; details: 10 µM unless noted
# [15] = tested on: ACHN renal; details: 10 µM unless noted
# [16] = tested on: CAKI-1 renal; details: 10 µM unless noted
# [17] = tested on: A498 renal; details: 10 µM unless noted
# [18] = tested on: CCRF-CEM leukemia; details: 10 µM unless noted
# [19] = tested on: MOLT-4 leukemia; details: 10 µM unless noted
# [20] = tested on: LOX IMVI melanoma; details: 10 µM
SMILES,growth [1],growth [2],growth [3],growth [4],growth [5],growth [6],growth [7],growth [8],growth [9],growth [10],growth [11],growth [12],growth [13],growth [14],growth [15],growth [16],growth [17],growth [18],growth [19],growth [20]
O=C(Nc1ccc(Cl)c(Cl)c1)OCc1ccco1,29.7%,34%,8.5% (active),63.3%,43.1%,54.1%,30.6%,25.5%,74.1%,28.9%,56.9%,48.8%,36.1%,58.2%,32.5%,25.4%,71.5%,39.3%,34.1%,–
CCOC(=O)NC(/C=C/c1ccccc1)NC(=O)OCC,105%,101%,96.6%,98.4%,94.5%,96.9%,106%,97.7%,105%,104%,–,99%,91.2%,100%,109%,94.5%,89.3%,–,98.7%,–
CCCCCCCCCCCC[N+]1(CCCCCCCCCCCC)CCCC(C)C1 (stereo not drawn),-55.6% (active),-91.8% (active),-88.3% (active),-96.5% (active),-61% (active),-93.7% (active),-100% (active),-77.9% (active),-91.2% (active),-96.5% (active),-51.7% (active),-72.4% (active),-100% (active),-79.3% (active),-78.5% (active),–,-88.4% (active),-56.7% (active),-62.6% (active),–
OC(c1cc(C23CC4CC(CC(C4)C2)C3)nc2c(Cl)cc(Cl)cc12)C1CCCCN1 (stereo not drawn),-65.7% (active),-89.8% (active),-82% (active),-58.4% (active),-88.5% (active),-84.5% (active),9.05% (active),–,-79.8% (active),-73.5% (active),-33.6% (active),-61.4% (active),-83.3% (active),-88.1% (active),-70.1% (active),-54.5% (active),-1.09% (active),-45.3% (active),-53.2% (active),-51.2% (active)
CCCCCCCCCCCC[n+]1ccc(CCCCCCCCC)cc1,-48% (active),-84% (active),-70% (active),-74.5% (active),-94.6% (active),-51.6% (active),-96.8% (active),-76.9% (active),-70.9% (active),-48.1% (active),–,-70.9% (active),-19.4% (active),-31.4% (active),-80.7% (active),23.4%,-25.4% (active),-34.9% (active),-44.7% (active),–
S=c1[nH]c2cc(Cl)ccc2s1,109%,102%,92.3%,94%,101%,94.1%,95.7%,88.4%,110%,–,102%,96.6%,66%,97.6%,95.2%,92.3%,132%,-43.5% (active),108%,–
CN(C)c1ccc2cc3c(cc2c1)Oc1ccccc1N3.[Cl][Zn][Cl],48.5%,97.3%,103%,114%,78.7%,81.1%,70.6%,65%,111%,89.5%,–,89.3%,5.78% (active),77.4%,70.9%,54.2%,115%,31.4%,24.7%,–
CCOC(=O)C1(C)CCCC1N (stereo not drawn),108%,116%,86.3%,93.6%,110%,104%,98%,91.6%,109%,113%,108%,101%,83.7%,98.7%,106%,87.6%,106%,–,103%,–
Oc1ccc(Cl)cc1Cc1cc(Cl)ccc1O,13.7%,86.3%,48.3%,41.5%,34.8%,23.9%,9.09% (active),–,35.6%,5.31% (active),60.9%,11.4%,22.9%,113%,26.1%,83.5%,63.6%,22.7%,41.3%,42.9%
CCOc1ccc(C(C[N+](=O)[O-])Sc2ccccc2N)cc1 (stereo not drawn),-11.3% (active),-49.7% (active),61.3%,46.2%,9.82% (active),10.7%,40.9%,64.6%,-36.4% (active),98.7%,66.9%,65%,-62.9% (active),106%,55.4%,64.6%,109%,30.3%,4.52% (active),–
NC(=Nc1nc(-c2ccccn2)cc2ccccc12)c1ccccn1,21.5%,13.6%,41%,22.5%,10.3%,20.6%,-79.4% (active),3.59% (active),–,66.5%,16.5%,26.2%,2.9% (active),31.5%,8.11% (active),2.97% (active),–,0.348% (active),-3.87% (active),–
CC1(C)OCC(COC(c2ccccc2)(c2ccccc2)c2ccccc2)O1 (stereo not drawn),100%,91.9%,89.3%,100%,95.3%,89.2%,105%,99.3%,103%,83.3%,–,102%,85.7%,88.5%,97.6%,89.1%,57.2%,102%,93.1%,–
Oc1ccc2c(c1)CCc1ccccc1-2,92.6%,95%,56.1%,102%,95.9%,99.2%,97.8%,104%,105%,115%,–,107%,90.3%,100%,109%,101%,68.6%,97.3%,103%,–
Cc1ccc(N2C(=O)C=CC2=O)cc1,114%,96.3%,89.6%,95.4%,102%,97.4%,91.2%,104%,112%,–,116%,–,90%,99.5%,68.1%,86.1%,–,13.7%,–,–
O=C(c1ccccc1)C(Br)C(Br)c1ccccc1 (stereo not drawn),86%,-52.9% (active),96.9%,102%,68.6%,55.3%,107%,108%,111%,75.5%,108%,104%,–,103%,18.8%,-50.2% (active),88.4%,-14% (active),47.5%,–
CN(C)c1ccc(C(=C2C=CC(=[N+](C)C)C=C2)c2ccc(N(C)C)cc2)cc1,-19.3% (active),-19.7% (active),-49.7% (active),-75.5% (active),-87.9% (active),-31.3% (active),-98.8% (active),-54% (active),-79.6% (active),-57.8% (active),-44% (active),-67% (active),-97.9% (active),–,-95.9% (active),-27.5% (active),-91% (active),-16.6% (active),-11.4% (active),–
COc1cc(NCc2ccc3nc(N)nc(N)c3c2C)cc(OC)c1OC (tested in a mixture with another compound),26.1%,20%,33.1%,31.8%,31.2%,23.4%,21.1%,30.5%,–,–,55.8%,–,34.9%,31.1%,–,25.4%,32.9%,19.9%,20.6%,16.3%
